Records with an inconclusive call do not appear. Values without a mark were called inactive. The call rests on the fitted dose curve; in most records, active means well fitted cell-killing curve with a large enough effect in the repeat runs; inconclusive means weak or mixed curves, or effect the other way; inactive means flat fitted curve, though single readings scatter.
Experiment: qHTS assay to identify small molecule agonists of the estrogen receptor beta (ER-beta) signaling pathway - cell viability counter screen (AID 1259380); further: nearly all actives have a fitted effect of over 30% in size
Conditions: ER-beta-bla HEK293T viability, CellTiter-Glo luminescence, 16 h; series mostly up to 92.4 µM; activity change, negative = cytotoxicity: at the top concentration
From the text: National Center for Advancing Translational Sciences [NCATS]
NIH Chemical Genomics Center [NCGC]
U.S. Environmental Protection Agency [EPA]
National Institutes of Environmental Health Sciences [NIEHS]
National Toxicology Program [NTP]
U.S. Food and Drug Administration [FDA]
Estrogen receptor (ER), a nuclear hormone receptor, plays an important role in development, metabolic homeostasis and reproduction. Two subtypes of ER, ER-alpha and ER-beta, have similar expression patterns with some uniqueness in both types. Endocrine disrupting chemicals (EDCs) and their interactions with steroid hormone receptors like ER causes disruption of normal endocrine function. To identify the compounds that activate ER signaling, an ER beta-UAS-bla GripTite cell line (Life Technologies, Madison, WI, USA) containing a beta-lactamase reporter gene under the control of an UAS response element was used to screen Tox21 10K compound library. The cytotoxicity of the Tox21 compound library against the ER-beta-bla cell line was tested in parallel by measuring the cell viability using CellTiter-Glo assay in the same wells.
Tox21 Assay Protocol Summary:
ER-beta-UAS-bla HEK293T cells were dispensed at 2,000 cells/5 uL of assay medium containing 2% charcoal stripped FBS per well into black wall/clear-bottom 1536-well plates using a Multidrop Combi (ThermoFisher Scientific, Waltham, MA) dispenser. After the assay plates were incubated at a 37C and 5% CO2 for 6 hr, 23 nL of compounds dissolved in DMSO, positive controls or DMSO only was transferred to the assay plate by a Pintool station (Kalypsys, San Diego, CA). The plates were incubated at 37C and 5% CO2 for 16 hr. Then 1 uL of LiveBLAzerTM B/G FRET substrate was added using a BioRAPTR FRD (Flying Reagent Dispenser, Aurora Discovery, San Diego, CA) and then the plates were incubated at room temperature for 2 hours, and fluorescence intensity was measured by an Envision plate reader (PerkinElmer, Shelton, CT). For cell viability readout that measures cytotoxicity, 4 uL/well of CellTiter-Glo reagent was added into the assay plates using a FRD. After 30 min incubation at room temperature, the luminescence intensity in the plates was measured using a ViewLux (PerkinElmer) plate reader.
On the % scale 0 is the no-effect control and ±100 the full control effect.

Compound	activity change, negative = cytotoxicity
c1ccc(CNc2ncnc3nc[nH]c23)cc1	1.32%
CCCCC(CC)COC(=O)c1ccccc1 (stereo not given)	0.292%
CCS(=O)(=O)CCn1c([N+](=O)[O-])cnc1C	2.47% [at 42.5 µM]
CNC(=O)NC	12.3%
O=S(=O)(O)SSS(=O)(=O)O	-1.08%
C[CH2][Ge]([Cl])([CH2]C)[CH2]C	3.52%
C[C@H](CCC(=O)O)[C@H]1CC[C@H]2[C@@H]3[C@H](O)C[C@@H]4C[C@H](O)CC[C@]4(C)[C@H]3C[C@H](O)[C@]12C	0.782% [at 42.5 µM]
CCOC(=O)CC#N	-2.73%
COCCOCCOCCOC	0.968%
O=[Si]=O	2.69%
CO[Si](CCCCl)(OC)OC	5.75%
COc1cc2c(Nc3ccc(Br)cc3F)ncnc2cc1OCC1CCN(C)CC1	1.76% [at 42.5 µM]
COc1ccc(N=Nc2cc(C)c(N=Nc3ccc(S(=O)(=O)O)cc3)cc2OC)cc1	0.117%
Cc1oc(=O)oc1CN1CCN(c2cc3c(cc2F)c(=O)c(C(=O)O)c2n3C(C)S2)CC1 (stereo not given)	3.36% [at 42.5 µM]
Nc1cc(S(=O)(=O)O)ccc1S(=O)(=O)O	6.64%
CC(=O)Nc1ncc([N+](=O)[O-])s1	-1.1% [at 42.5 µM]
Nc1cc(C(=O)O)ccc1Cl	0.0718%
CCCCC[Si](OCC)(OCC)OCC	4.38%
CNCc1ccccc1	3.38% [at 42.5 µM]
NS(=O)(=O)c1cc2c(cc1Cl)NC(C(Cl)Cl)NS2(=O)=O (stereo not given)	4.69% [at 42.5 µM]

Compound	activity change, negative = cytotoxicity
O=C(Nc1cccc(C2=NCCN2)c1)Nc1cccc(C2=NCCN2)c1	2.07% [at 19 µM]
NC(=O)NNC(N)=O	2.04%
C=C[Si](C)(C)O[Si](C)(C)C=C	0.0176%
Cn1c(=O)c2c(ncn2CC2OCCO2)n(C)c1=O	10.3% [at 42.5 µM]
CC1=CC[C@H](CC=O)C1(C)C	-4.4%
O=C1c2ccccc2-c2ccccc21	2.43%
C/C=C(\C)C(=O)OCC/C=C\CC	0.859%
COC(=O)CCC(=O)O	-0.709%
NS(=O)(=O)c1cc2c(cc1Cl)NC(CC1CCCC1)NS2(=O)=O (stereo not given)	0.386% [at 42.5 µM]
O=CN1CCOCC1	10.6%
CCCCCCCCCCCCCCCC(=O)NCCO	1.65% [at 42.5 µM]
Nc1cc(Cl)cc(S(=O)(=O)O)c1O	-6.68%
O=C1NC2NC(=O)NC2N1 (stereo not given)	6.65%
CCNC(=O)NCCCOc1cccc(CN2CCCCC2)c1	5.87% [at 42.5 µM]
CCC(CO)CO	10.7%
OCCCCCCCl	7.2%
CCC(C)N (stereo not given)	-0.463%
COCC(=O)Nc1c(I)c(C(=O)NCC(O)CO)c(I)c(C(=O)N(C)CC(O)CO)c1I (stereo not given)	3.58% [at 42.5 µM]
CCC1COC(=O)O1 (stereo not given)	7.16%
N#CCCOCCOCCC#N	1.08%

From PubChem BioAssay (Tox21)
